Measured values: PubChem BioAssay (NCATS)
Results filed as inconclusive are left out. The source made the active and inactive calls. Calls follow the shape of the dose curve; as a rule, active = well fitted inhibition curve with a large enough effect; inconclusive = small, poorly fitted or top-dose-only effect; inactive = flat fitted curve, though single readings scatter.

tested on: CRL-7250; experiment: qHTS assay to identify novel small-molecules to repurpose for Merkel cell carcinoma treatment (AID 1296009); conditions: MCC and control cell lines, CellTiter-Glo viability, 72 h; at 44.8 µM (top of the series) unless noted; also: nearly all actives have a fitted effect of over 60% in size
Summary of the method: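 Cells exposed to NPC (8-point) and MIPE (11-point) compound dilutions for 72 hr at 37 degree celsius; viability read by CellTiter-Glo luminescence, normalized to no-cell and DMSO in-plate controls.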

Structure (SMILES) | outcome
Nc1ccc(S(=O)(=O)Nc2ccccn2)cc1 | inactive
Nc1nc2ccc(OC(F)(F)F)cc2s1 | inactive
CC(C(=O)O)c1ccc(C(=O)c2ccccc2)s1 (stereo unspecified) | inactive
C/C(=N\O)[C@@H](C)NCC(C)(C)CN[C@H](C)/C(C)=N/O | inactive
NCCCC[C@H](N[C@@H](CCc1ccccc1)C(=O)O)C(=O)N1CCC[C@H]1C(=O)O | inactive
O=C(NC(Cc1cc(=O)[nH]c2ccccc12)C(=O)O)c1ccc(Cl)cc1 (stereo unspecified) | inactive
C=CCc1ccc(O)c(OC)c1 | inactive
CC(C)=CCC/C(C)=C/CO | inactive
Cc1cnc(NC(=O)C2=C(O)c3ccccc3S(=O)(=O)N2C)s1 | inactive
O=C(Oc1ccccc1)c1ccccc1O | inactive
NC(=O)N[C@@H](CCC(=O)O)C(=O)O | inactive
C[C@]12C=CC(=O)C=C1CC[C@@H]1[C@@H]2C(=O)C[C@@]2(C)[C@H]1CC[C@]2(O)C(=O)CO | inactive [at 17.4 µM]
CCOC(=O)Oc1ccc(CCNC(=O)[C@H](CCSC)NC(C)=O)cc1OC(=O)OCC | inactive
CCOc1cc(CC(=O)N[C@@H](CC(C)C)c2ccccc2N2CCCCC2)ccc1C(=O)O | inactive
CC(C)(C)NCC(O)COc1cccc2c1C[C@H](O)[C@H](O)C2 (stereo partly specified) | inactive
Cc1cc(OI)c(C(C)C)cc1-c1cc(C(C)C)c(OI)cc1C | inactive
